ALOX12 inh: inhibitors of human 12S-lipoxygenase ALOX12. P18054. purified 12hLO, xylenol orange hydroperoxide absorbance. Potency, µM (highest dose often 108 µM), for the others: top-dose activity change, negative = inhibition, usual class: inhibitors. hit rate 1.1% among 580,000; also: potency is read from the fitted curve at half-maximal effect
Target sequence (P18054 whole entry, looked up): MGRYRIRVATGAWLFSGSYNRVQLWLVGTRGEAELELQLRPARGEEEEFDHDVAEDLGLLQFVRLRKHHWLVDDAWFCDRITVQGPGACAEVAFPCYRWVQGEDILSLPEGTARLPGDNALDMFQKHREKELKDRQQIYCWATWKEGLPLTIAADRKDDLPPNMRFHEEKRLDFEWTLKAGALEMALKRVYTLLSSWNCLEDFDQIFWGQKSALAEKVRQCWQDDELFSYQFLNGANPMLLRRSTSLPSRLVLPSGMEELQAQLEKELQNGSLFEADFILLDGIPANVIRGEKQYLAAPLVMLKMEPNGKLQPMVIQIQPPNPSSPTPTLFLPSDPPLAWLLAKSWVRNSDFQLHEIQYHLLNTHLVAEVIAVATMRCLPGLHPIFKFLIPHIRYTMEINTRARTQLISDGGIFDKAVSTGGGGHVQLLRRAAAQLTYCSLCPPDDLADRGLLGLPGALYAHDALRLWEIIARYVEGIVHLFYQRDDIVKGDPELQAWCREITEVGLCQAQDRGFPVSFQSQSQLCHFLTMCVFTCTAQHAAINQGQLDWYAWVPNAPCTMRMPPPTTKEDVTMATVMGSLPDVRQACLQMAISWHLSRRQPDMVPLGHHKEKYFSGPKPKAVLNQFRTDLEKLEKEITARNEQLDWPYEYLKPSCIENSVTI
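Purified human 12hLO at 150 nM in 25 mM Hepes, 0.01% Triton X-100, pH 7.0, preincubated 15 min at room temperature with compound. Reaction started with 40 uM arachidonic acid, 30 min at room temperature. Hydroperoxide measured by Fe-xylenol orange, 573/405 nm absorbance ratio.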
IL1B secr inh: inhibitors of inflammasome signaling (IL-1 beta secretion); THP-1 LPS/ATP IL-1B secretion, AlphaLISA, 16 h; hits give low values; activity change, % at 57.5 µM; hit rate 4.7% among 360,000; AID 743279; in the data active = activity change below about -50%; inconclusive = mostly about -30% to -49%
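THP-1 cells pretreated 1 hr with compounds (up to 57.5 uM final), then stimulated with LPS (250 ng/mL final) plus ATP (1.25 mM final); secreted IL-1B measured by AlphaLISA after 16 hr, decreased signal indicating inhibition.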
HT1080 IDH1KD tx: kills HT-1080 cells with IDH1 knockdown; hit rate 2% among 360,000; Potency, µM (top dose mostly 46.1 µM), for the others: at the top dose activity, negative = toxicity, actives largely listed as cytotoxic; HT-1080 IDH1 knockdown viability, ATP luminescence, 48 h; AID 686971;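 also: potency is read from the fitted curve at half-maximal effect; 0% = DMSO wells and -100% = cell-free medium wells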
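CellTiter-Glo luminescence after 48 h compound exposure at 37 degrees C of IDH1-knockdown HT-1080 cells in 5% FBS RPMI. %Activity scaled between DMSO wells and cell-free media wells, with curves fitted and assigned curve classes.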
DT40 TDP1 CPT: growth inhibition of DT40 Tdp1-/-;hTDP1 cells with camptothecin (screen for TDP1 inhibitors); chicken DT40 Tdp1-/-;hTDP1 cells + 20 nM CPT, ATP luminescence, 48 h; Potency, µM (titrated, usually from 46.2 µM), inactives show at the highest dose activity change, negative = growth inhibition, hits mostly inhibitors; AID 686979; hit rate 12% among 420,000; also: potency is read from the fitted curve at half-maximal effect; nearly all actives have a fitted effect of over 55% in size
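Chicken DT40 Tdp1-/- cells stably complemented with human TDP1 were seeded at 400 cells/well in medium containing 20 nM camptothecin, exposed to pin-transferred compounds, and grown at 37 °C for at least 48 hr. Viability was read as ATP luminescence.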
TDP1 cell noCPT: qHTS for Inhibitors of human tyrosyl-DNA phosphodiesterase 1 (TDP1): qHTS in cells in absence of CPT. DT40 Tdp1-/- hTDP1 cells, no CPT, ATP luminescence, 48 h. hit rate 15% among 420,000. Potency, µM (titrated, usually from 46.2 µM), for the others: at the top dose activity change, negative = growth inhibition, actives largely listed as inhibitors; also: potency is read from the fitted curve at half-maximal effect; nearly all actives have a fitted effect of over 55% in size
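A cellular qHTS used chicken DT40 cells lacking endogenous Tdp1 but carrying stably transfected human TDP1. Compounds were applied without camptothecin, and cell growth kinetics were judged by ATP-dependent luminescence after ≥48 hr.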
HT1080NT lethal: kills 2HG-producing HT-1080-NT fibrosarcoma cells. HT-1080-NT fibrosarcoma viability, CellTiter-Glo ATP luminescence, 48 h. Potency, µM (doses to about 46.1 µM), inactives show top-dose activity, negative = less viability, hits mostly cytotoxic. hit rate 1.6% among 360,000;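 also: NT is the 2HG producing partner of a matched IDH1 knockdown line; potency is read from the fitted curve at half-maximal effect; 0% = DMSO-treated cells and -100% = media-only wells without cells; nearly all actives have a fitted effect of over 55% in size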
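Toxicity toward the 2HG-producing NT line was scored as %Activity, normalised to DMSO and no-cell wells, from CellTiter-Glo luminescence after 48 hours' treatment.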
Numbers without * were called inactive; ? = inconclusive; · = no result shown; [ ] = dose if it differs, or a comment. Shown is part of a subset that was picked to be rich in hits. Unless noted, calls follow the shape of the dose curve; as a rule, active = well fitted curve in the direction sought with a large enough effect; inconclusive = small, poorly fitted or top-dose-only effect, or another doubt; inactive = no such curve, though single readings can be large; an effect the other way counts as inactive or inconclusive. Unless noted, % is scaled to controls: 0 for no effect and ±100 for the full control effect.

SMILES	ALOX12 inh	IL1B secr inh	HT1080 IDH1KD tx	DT40 TDP1 CPT	TDP1 cell noCPT	HT1080NT lethal
O=C1/C(=C/c2ccccc2)COc2ccccc21	13%	·	·	·	·	·
CN(C)CC(O)COc1cccc(OCC(O)CN(C)C)c1 (configuration not stated)	0%	-6	12%	14%	-3%	0%
COc1ccc(-n2c(CNC(=O)c3ccc(OC)cc3OC)nnc2SC)cc1	1%	·	·	16%[9.04 µM]	-24%	·
COc1cc(C=O)ccc1OCc1c(F)cccc1Cl	-17%	·	·	·	·	·
S=C(NCCc1ccccc1)N1CCN(Cc2ccc(Cl)c(Cl)c2)CC1	1%	-16	-4%	18µM*	?	-17%
Cc1ccsc1-c1nc(C2CC(=O)N(C3CCCCC3)C2)no1 (configuration not stated)	15%	·	·	·	·	·
CCOc1ccc(NC(=O)Nc2ccc3nccnc3c2)cc1	57%	-13	-9%	?	15µM*	-6%
Cc1cc(C(=O)OCC(=O)NC(=O)C2CCCCC2)ccc1[N+](=O)[O-]	·	·	·	-4%	7%	·
CCOC(=O)N1CCN(C(=O)c2cc(COc3ccc(F)cc3F)on2)CC1	1%	8	-4%	?	?	1%
CCOc1ccc(N(CC(=O)Nc2ccc(F)c(F)c2)S(=O)(=O)c2c(C)noc2C)cc1	16%	-15	-3%	?	?	0%
Cn1nc(C(=O)N2CCCC2c2nc3ccccc3s2)c2ccccc2c1=O (configuration not stated)	3%	·	·	·	·	·
Nc1nc(Nc2cccc(Cl)c2)sc1C(=O)c1ccc(F)cc1	12%	·	·	18µM*	23µM*	·
O=C(C1=C[C@H](c2ccc(C(F)(F)F)cc2)C[C@H](OCCCCO)O1)N1CCN(Cc2ccc3c(c2)OCO3)CC1	-4%	-67*	?	?	?	-25%
COC(=O)[C@@]1(Cc2ccc(F)cc2)[C@H]2c3cc(C(=O)N(C)C)n(Cc4cc(C)n(C)n4)c3C[C@H]2CN1C(=O)c1ccccc1	5%	-12	-8%	?	?	-18%
COc1ccc(-c2sc3ccc(N4CCOCC4)cc3c2-c2ccc(O)cc2)cc1	-19%	1	4%	?	?	-1%
COc1ccc(N/C=C(/C(C)=O)c2ccccc2)cc1	0%	-84*	4%	-7%	-15%	0%
COc1cc(-c2nnc3sc(C4CCCCC4)nn23)cc(OC)c1OC	·	-27	-23%	16µM*	23µM*	-8%
O=C(c1ccc(-n2cccn2)cc1)N1CCCC1c1ccc2c(c1)OCCCO2 (configuration not stated)	16%	·	·	·	·	·
Cc1cccc(C2(C(=O)NC3CCC(C)CC3)CCC2)c1 (configuration not stated)	41%	·	·	·	·	·
COc1ccc(C2(CNC(=O)c3ccc(Cl)c(Cl)c3)CCOCC2)cc1	-3%	·	·	·	·	·
Cc1ccc(CN2CCOc3ccc(CN4CCC(O)(c5cccnc5)CC4)cc3C2)cc1	1%	·	·	?	?	·
O=C(Nc1cccc2ncccc12)c1ccc([N+](=O)[O-])o1	18%	-93*	15µM*	12µM*	16µM*	16µM*
COc1ccc(NC(=O)N2CCN(c3ccc([N+](=O)[O-])cc3)CC2)cc1	-7%	2	13%	2.3µM*	2.3µM*	15%
O=C(NCc1cccc(C(F)(F)F)c1)c1cccc2c1C(=O)c1ccc(N3CCC(Cc4ccccc4)CC3)cc1S2(=O)=O	·	-2	11%	?	7.3µM*	?
COc1cccc(NC(=O)N(C)C[C@H]2OCc3cnnn3CCCC(=O)N([C@H](C)CO)C[C@@H]2C)c1	-34%	23	1%	-15%	-11%	4%
CCOC(=O)c1cnc(-n2nc(C)cc2C)nc1Nc1ccc(N(C)C)cc1	0%	-5	-20%	1.3µM*	1.8µM*	-8%
CC(C)NC(=O)c1cc(-c2ccccc2F)cc2c1OCCN2Cc1cccnc1	15%[176 µM]	·	·	·	·	·
Cc1[nH]nc(CN2CCC3(CCN(C4CCCC4)CC3)C(CO)C2)c1Cl (configuration not stated)	97%	·	·	·	·	·
